Assay results taken from PubChem BioAssay (Tox21).
Calls of active or inactive are those of the source. Unless noted, calls follow the shape of the dose curve; as a rule, active = well fitted curve in the direction sought with a large enough effect in the repeat runs; inconclusive = weak or mixed curves; inactive = no such curve, though single readings can be large; an effect the other way counts as inactive or inconclusive.

Tests used:
[1] = qHTS assay for small molecules that induce genotoxicity in human embryonic kidney cells expressing luciferase-tagged ATAD5 (AID 651632); also: nearly all actives have a fitted effect of over 15% in size
Outline: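 Luminescence read-out: after 16 hr compound exposure at 37C, ATAD5-luciferase HEK293T cells received Amplite, 30 min RT, then CCD imaging. A rise in signal marks genotoxic stress.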

[2] = qHTS assay for small molecule agonists of the p53 signaling pathway - cell viability (AID 651633; calls by dose curve; also: nearly all actives have a fitted effect of over 30% in size; also: potency is read from the fitted curve at half-maximal effect)
Outline: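 p53RE-bla cells were treated with compound for 16 hours at 37 C. Cytotoxicity was then measured as CellTiter-Glo luminescence after 30 min at room temperature.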

[3] = qHTS assay for small molecules that induce genotoxicity in human embryonic kidney cells expressing luciferase-tagged ATAD5 - cell viability (AID 651634; calls by dose curve; also: nearly all actives have a fitted effect of over 25% in size)
Outline: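 HEK293T ATAD5-luc cells, 2,000/well; compound 15.5 hr, 37C/5% CO2; CellTiter-Fluor 30 min, 37C; fluorescence read.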

[4] = qHTS assay for small molecule disruptors of the mitochondrial membrane potential - cell viability (AID 720634; calls by dose curve; also: nearly all actives have a fitted effect of over 20% in size; also: potency is read from the fitted curve at half-maximal effect)
Outline: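 Luminescence from CellTiter-Glo (ATP content) gave viability in HepG2 cells, read in the same wells as the MMP dye assay after 1 hr compound exposure at 37 C.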

[5] = qHTS assay to test for compound auto fluorescence at 590 nm (red) in HepG2 cells (AID 720674)
Outline: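 Fluorescence at 590 nm emission following 540 nm excitation was recorded from HepG2 wells one hour after compound transfer, with DMSO-only wells as vehicle and Rose Bengal sodium equivalency as the scale.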

[6] = qHTS assay to test for compound auto fluorescence at 535 nm (green) in HepG2 cells (AID 720675)
[7] = qHTS assay to test for compound auto fluorescence at 460 nm (blue) in HEK293 cells (AID 720678)
Outline: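 Triamterene serves as the blue fluorophore standard. Compound signal at 405/460 nm is read in HEK293 wells (2,000 cells, 10% dialyzed FBS) after overnight treatment at 37C.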

[8] = qHTS assay to test for compound auto fluorescence at 590 nm (red) in HEK293 cells (AID 720679)
Outline: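 We plated HEK293 cells in 10% dialyzed FBS medium, let them adhere for 4-5 hr, then added 23 nL compound. Overnight at 37C and 5% CO2 preceded fluorescence measurement at 540/590nm.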

[9] = qHTS assay to test for compound auto fluorescence at 535 nm (green) in HEK293 cells (AID 720680)
[10] = qHTS assay to test for compound auto fluorescence at 460 nm (blue) in HEK293 cell free culture (AID 720681)
Outline: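 Compounds were added to cell-free DMEM with 10% FBS and fluorescence read directly. The blue channel used 405 nm excitation and 460 nm emission, with triamterene as the reference fluorophore.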

[11] = qHTS assay to test for compound auto fluorescence at 535 nm (green) in HEK293 cell free culture (AID 720682)
Outline: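 No cells present: wells hold DMEM supplemented with 10% FBS, into which compound or vehicle is pinned. Green emission is then recorded (485 nm excitation, 535 nm emission) and scaled to fluorescein.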

[12] = qHTS assay to test for compound auto fluorescence at 590 nm (red) in HEK293 cell free culture (AID 720683)
Outline: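 Cell-free wells of DMEM with 10% FBS received compound, and intrinsic fluorescence was read at excitation/emission 540/590 nm. Values expressed as equivalence to Rose Bengal sodium.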

[13] = qHTS assay to test for compound auto fluorescence at 590 nm (red) in HepG2 cell free culture (AID 720684)
Outline: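 Rose Bengal sodium served as the reference for red signal. Test compounds were dispensed into serum-containing MEM (10% FBS) without cells, and plates were read at 540/590 nm.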

[14] = qHTS assay to test for compound auto fluorescence at 460 nm (blue) in HepG2 cell free culture (AID 720685)
Outline: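 Cell-free plates of MEM plus 10% FBS received 23 nL compound or DMSO vehicle; blue-channel (405/460 nm) intensity scored against triamterene as reference fluorophore.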

[15] = qHTS assay to test for compound auto fluorescence at 535 nm (green) in HepG2 cell free culture (AID 720686)
[16] = qHTS assay to test for compound auto fluorescence at 460 nm (blue) in HepG2 cells (AID 720687)
Outline: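 HepG2 cells in MEM with 10% FBS, attached overnight at 37 C, were exposed to compound or DMSO for 1 hr at 37 C, 5% CO2. Blue fluorescence was read at 405/460 nm, with triamterene as reference fluorophore.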

[17] = qHTS assay for small molecule disruptors of the mitochondrial membrane potential (AID 720635); also: potency is read from the fitted curve at half-maximal effect
Outline: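 HepG2 cells exposed to compound 1 hr at 37C, then Mito-MPS dye 30 min. Ratio read of aggregate (540/590 nm) versus monomer (490/535 nm) fluorescence.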

[18] = target: Glucocorticoid receptor (Homo sapiens) (UniProt P04150); assay: qHTS assay to identify small molecule agonists of the glucocorticoid receptor (GR) signaling pathway (AID 720691; active = well fitted activation curve with a large enough effect in the signal ratio in the repeat runs, not every such curve was filed as active; inconclusive = weak or mixed curves, or effect the other way; inactive = no such curve, though single readings can be large or run the other way; the % refers to the signal ratio; also: potency is read from the fitted curve at half-maximal effect); conditions: GR-bla HeLa, beta-lactamase reporter ratio, 18 h; activation: at 62.4 µM (top of the series) unless noted
Chain of Glucocorticoid receptor (Homo sapiens) (P04150 whole entry, looked up): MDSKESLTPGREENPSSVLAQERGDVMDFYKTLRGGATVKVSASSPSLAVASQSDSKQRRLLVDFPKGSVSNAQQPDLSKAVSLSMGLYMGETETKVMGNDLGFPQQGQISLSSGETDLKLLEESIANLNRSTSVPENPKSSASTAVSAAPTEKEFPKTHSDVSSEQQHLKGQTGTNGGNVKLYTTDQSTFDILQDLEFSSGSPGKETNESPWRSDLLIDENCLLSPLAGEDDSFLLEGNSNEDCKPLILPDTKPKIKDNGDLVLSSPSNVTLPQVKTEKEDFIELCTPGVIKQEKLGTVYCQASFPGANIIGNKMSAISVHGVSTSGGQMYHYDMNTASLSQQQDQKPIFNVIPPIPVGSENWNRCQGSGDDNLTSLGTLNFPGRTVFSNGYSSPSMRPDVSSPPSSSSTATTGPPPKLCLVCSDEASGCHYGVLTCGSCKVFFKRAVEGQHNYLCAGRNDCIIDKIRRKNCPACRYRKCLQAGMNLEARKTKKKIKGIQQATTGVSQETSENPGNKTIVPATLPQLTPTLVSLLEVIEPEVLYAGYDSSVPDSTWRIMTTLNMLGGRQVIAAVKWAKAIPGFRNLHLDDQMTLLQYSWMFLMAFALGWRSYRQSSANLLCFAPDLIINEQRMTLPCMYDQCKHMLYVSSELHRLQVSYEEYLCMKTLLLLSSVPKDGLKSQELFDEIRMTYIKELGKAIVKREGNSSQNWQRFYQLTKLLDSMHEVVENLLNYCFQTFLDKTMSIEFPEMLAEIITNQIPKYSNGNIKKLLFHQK
Outline: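 HeLa GR-bla reporter line; cells pre-incubated 4 h, compound in DMSO 18 h at 37 C; LiveBLAzer B/G FRET substrate 2 h RT; fluorescence intensity read-out.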

[19] = qHTS assay for small molecule agonists of the p53 signaling pathway (AID 651631; calls by dose curve; also: nearly all actives have a fitted effect of over 15% in size; also: potency is read from the fitted curve at half-maximal effect)
Outline: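 Agonist mode screen using a stably integrated beta-lactamase gene under p53 response elements in HCT-116 cells. Compound exposure lasts 16 h at 37 °C; fluorescence intensity is measured following 2 h FRET substrate loading.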

[20] = target: Glucocorticoid receptor (Homo sapiens) (UniProt P04150); assay: qHTS assay to identify small molecule antagonists of the glucocorticoid receptor (GR) signaling pathway (AID 720692; active = well fitted inhibition curve with a large enough effect in the signal ratio in the repeat runs, not every such curve was filed as active; inconclusive = weak or mixed curves, or effect the other way; inactive = no such curve, though single readings can be large or run the other way; the % refers to the signal ratio; also: potency is read from the fitted curve at half-maximal effect)
Outline: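 Read-out: beta-lactamase FRET substrate fluorescence, 2 h at room temperature, in HeLa cells stably carrying a GRE-driven bla reporter. Compounds were co-incubated with 5 nM dexamethasone agonist (final) for 18 h at 37 C.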
% is scaled to controls: 0 for no effect and ±100 for the full control effect.

CCC(CC)Nc1ccc(C)c(C)c1
inactive: Potency [1] | Potency [2] | Potency [3] | Potency [4] | Potency [5] | Potency [6] | outcome [7] | Potency [8] | outcome [9] | outcome [10] | outcome [11] | Potency [12] | Potency [13] | outcome [14] | Potency [15] | outcome [16]

CCCCOC(=O)CCCCCCCC(=O)OCCCC
inactive: Potency [1] | Potency [2] | Potency [3] | Potency [4] | Potency [17] | Potency [5] | Potency [6] | outcome [7] | Potency [8] | outcome [9] | outcome [10] | outcome [11] | Potency [12] | Potency [13] | Potency [15] | outcome [16]

CO[C@@H]1[C@H](OC(=O)/C=C/C=C/C=C/C=C/C(=O)O)CC[C@]2(CO2)[C@H]1[C@@]1(C)O[C@@H]1CC=C(C)C
inactive: Potency [1] | Potency [2] | Potency [3] | Potency [4] | Potency [5] | Potency [6] | outcome [7] | Potency [8] | outcome [9] | outcome [10] | outcome [11] | Potency [12] | Potency [13] | outcome [14] | Potency [15] | outcome [16]

CC(C)(COC(=O)c1ccccc1)COC(=O)c1ccccc1
inactive: Potency [1] | Potency [2] | Potency [3] | Potency [4] | Potency [5] | Potency [6] | outcome [7] | Potency [8] | outcome [9] | outcome [10] | outcome [11] | Potency [12] | Potency [13] | outcome [14] | Potency [15] | outcome [16] | Potency [18]

Cc1cc(N)c2cc(NC(=O)Nc3ccc4nc(C)cc(N)c4c3)ccc2n1
inactive: Potency [19] | Potency [3] | Potency [4] | Potency [5] | outcome [7] | Potency [8] | outcome [9] | outcome [10] | outcome [11] | Potency [12] | Potency [13] | Potency [15] | outcome [16]
active: Potency [17] 22.1 µM

CN(Cc1ccc(C(C)(C)C)cc1)Cc1cccc2ccccc12
inactive: Potency [1] | Potency [3] | Potency [4] | Potency [17] | Potency [5] | Potency [6] | outcome [7] | Potency [8] | outcome [9] | outcome [10] | outcome [11] | Potency [12] | Potency [13] | outcome [14] | outcome [16] | Potency [18] | Potency [20]
active: Potency [2] 23.7 µM

CN1CCN(C(c2ccccc2)c2ccccc2)CC1
inactive: Potency [19] | Potency [2] | Potency [3] | Potency [4] | fluorescence, % of triamterene [7] -0.0167% [at 18.6 µM] | fluorescence, % of fluorescent control [8] -0.0303% [at 18.6 µM] | fluorescence, % of fluorescein [9] 0.0022% [at 18.6 µM] | fluorescence, % of fluorescent control [10] -0.0336% [at 18.6 µM] | activity change [11] 0.0291% [at 18.6 µM] | fluorescence, % of fluorescent control [12] 0.0321% [at 18.6 µM] | fluorescence, % of Rose Bengal [13] -0.0854% [at 18.6 µM] | fluorescence, % of fluorescent control [14] -0.0233% [at 18.6 µM] | fluorescence, % of fluorescein control [15] 0.0024% [at 18.6 µM] | fluorescence, % of fluorescent control [16] 0.0094% [at 18.6 µM] | Potency [18]

CCc1c(C(=O)NN2CCCCC2)nn(-c2ccc(Cl)cc2Cl)c1-c1ccc(Br)cc1
inactive: Potency [1] | Potency [3] | Potency [4] | Potency [5] | Potency [6] | outcome [7] | Potency [8] | outcome [9] | outcome [10] | outcome [11] | Potency [12] | Potency [13] | outcome [14] | Potency [15] | outcome [16]
active: Potency [2] 13.7 µM | Potency [17] 24.3 µM

Brc1c2ccccc2cc2ccccc12
inactive: Potency [1] | Potency [2] | Potency [3] | Potency [5] | Potency [6] | outcome [7] | Potency [8] | outcome [9] | outcome [10] | outcome [11] | Potency [12] | Potency [13] | Potency [15] | outcome [16] | Potency [20]
active: Potency [4] 55 µM | Potency [17] 30.9 µM | activation [18] 9.34% [inconclusive] [at 79.2 µM]

CCO[Si](CCCCl)(OCC)OCC
active: Potency [17] 48.1 µM
inactive: Potency [1] | Potency [2] | Potency [3] | Potency [4] | Potency [5] | Potency [6] | outcome [7] | Potency [8] | outcome [9] | outcome [10] | outcome [11] | Potency [12] | Potency [13] | Potency [15] | Potency [20]

CCC(=O)O[C@]1(C(=O)CCl)[C@@H](C)C[C@H]2[C@@H]3CCC4=CC(=O)C=C[C@]4(C)[C@@]3(F)[C@@H](O)C[C@@]21C
inactive: Potency [1] | Potency [2] | Potency [3] | Potency [4] | Potency [5] | Potency [6] | outcome [7] | Potency [8] | outcome [9] | outcome [10] | Potency [12] | outcome [14] | outcome [16]
active: Potency [17] 23.7 µM | Potency [18] 0.0006 µM

CCCCCC[C@@H](O)C/C=C\CCCCCCCC(=O)OC
inactive: Potency [19] | Potency [2] | Potency [4] | Potency [6] | outcome [7] | Potency [8] | outcome [9] | outcome [10] | outcome [11] | Potency [12] | outcome [14] | Potency [15] | outcome [16]

O=C(Nc1ccc(S(=O)(=O)N2CCOCC2)cc1)c1cc(Cl)ccc1NS(=O)(=O)c1ccc(Cl)s1
inactive: Potency [4] | Potency [5] | Potency [6] | outcome [7] | Potency [8] | outcome [9] | outcome [10] | outcome [11] | Potency [12] | Potency [13] | outcome [14] | Potency [15] | outcome [16]
active: Potency [19] 26.6 µM | Potency [2] 9.44 µM | Potency [20] 26.8 µM
